# Values joined by “and” are separate entries in the source; they are usually repeats but may differ in a detail not shown here. Equal values may be shown once.
# Target: Nicotinamide N-methyltransferase (Homo sapiens) (UniProt P40261)
# Test: Confirmatory Screen for Target Class Profiling of Small Molecule Inhibitors of Methyltransferases (AID 1745852)
# Conditions: MTase-Glo luminescence, SAH detection, recombinant enzyme; measured here: NNMT max response; stronger effect = lower value
# Nicotinamide N-methyltransferase (Homo sapiens), sequence (P40261 whole entry, looked up): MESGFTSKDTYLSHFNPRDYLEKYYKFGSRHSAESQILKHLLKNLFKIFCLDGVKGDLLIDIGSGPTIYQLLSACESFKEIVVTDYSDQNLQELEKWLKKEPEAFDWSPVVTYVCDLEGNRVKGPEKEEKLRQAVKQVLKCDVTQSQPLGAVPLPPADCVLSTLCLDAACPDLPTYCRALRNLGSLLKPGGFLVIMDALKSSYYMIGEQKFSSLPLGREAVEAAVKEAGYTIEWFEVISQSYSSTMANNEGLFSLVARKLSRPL
row,SMILES,activity
1,O=C(O)CC[C@@H](C(=O)O)N1C(=O)c2ccccc2C1=O,-12.9%
2,COc1ccccc1CNCCCCCCNCCCCCCCCNCCCCCCNCc1ccccc1OC,-17.7%
3,O=C1NCc2c1c1c3ccccc3[nH]c1c1[nH]c3ccccc3c21,-25.9%
4,Fc1ccc(C(OCCCc2cnc[nH]2)c2ccc(F)cc2)cc1,-23.2%
5,COC1=C(OC)C(=O)c2ccccc2C1=O,-23.6%
6,Oc1ccc(C2CNCc3sccc32)cc1O (stereo not drawn),-8.32%
7,COc1cc(OC)c(/C=C2/C(=O)Nc3ccccc32)c(OC)c1,-28.2%
8,CN1CCc2cccc3c2C1Cc1ccc(O)c(O)c1-3 (stereo not drawn),0.623%
9,N.N.N.N.N.N.N.N.N.N.N.N.N.N.O.O.[Ru+4].[Ru+5].[Ru+5],-45.3%
10,COc1ccc(NC(=O)/C=C/c2ccc(Cl)cc2)cc1,-60.9%
11,Oc1ccccc1O,-3.91%
12,O=[N+]([O-])c1ccc(CNc2nc(NCc3cccc(C(F)(F)F)c3)nc3nc[nH]c23)cc1,-49.3% and -10.9%
13,NO,-5.7%
14,OCC1O[C@H]([S-])[C@H](O)[C@@H](O)[C@@H]1O.[Au+] (stereo partly drawn),-21.4%
15,COc1ccc(Br)cc1S(=O)(=O)NC(=O)/C=C/c1ccccc1Cc1ccc2ccccc2c1,-14.5%
16,CC(C)(C)c1ccc(S(=O)(=O)/C=C/C#N)cc1,-4.25%
17,O=C(O)CNC(=O)C(CS)Cc1ccccc1 (stereo not drawn),2.86%
18,COc1ccc(/C=C2\COc3ccc(C)cc3C2=O)cc1O,-20.1%
19,O=C1C(SCCO)=C(SCCO)C(=O)c2ccccc21,-76.1%
20,O=C(c1cc(O)c(O)c([N+](=O)[O-])c1)c1ccccc1F,-15.6%
21,CC(C)(C=O)Cc1cc(C(C)(C)C)c(O)c(C(C)(C)C)c1,-8.99%
22,Oc1cc2c(cc1O)CN(C(=S)NCCc1ccc(Cl)cc1)CCC2,-17.6%
23,O=Nc1ccc2oc(=O)ccc2c1,-0.856%

# Source: PubChem BioAssay (NCATS)
